Rows were chosen to be rich in hits. Some 1.5% of all compounds tested hit in one or more screens of this group.
WRN inhibitor = WRN helicase (human) inhibition | Q14191 | WRN helicase unwinding, fluorescent forked duplex, kinetic | Potency, µM (doses to about 114 µM), for the others: at the top dose activity change, negative = inhibition, usual class: inhibitors | 360,000 tested, 0.46% active; note: potency is the fitted concentration of half-maximal effect; nearly all actives have a fitted effect of over 55% in size
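Fluorescence dequenching readout, ex 525 nm/em 598 nm, kinetic mode: forked duplex DNA (100 nM final) with adjacent fluorophore and quencher unwound by WRN (20 nM final) with 2 mM ATP. Compound preincubation 15 min, room temperature.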
TDP1 block = blocks human tyrosyl-DNA phosphodiesterase 1. 350,000 tested, 0.28% active. Potency, µM (titrated, usually from 130 µM), without a hit: top-dose activity change, negative = inhibition, usual class: inhibitors. recombinant TDP1, AlphaScreen DNA substrate cleavage. Q9NUW8. AID 485290; note: potency is the fitted concentration of half-maximal effect; nearly all actives have a fitted effect of over 40% in size
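Recombinant human Tdp1 (E. coli-expressed, 1 nM final) preincubated with compounds 15 min at room temperature, then 5'-biotin/3'-phosphotyrosine-FITC DNA substrate (15 nM final) added for 5 min. AlphaScreen beads (10 ug/ml final) added 10 min; cleavage lowers signal.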
PGK inhibitor = inhibitors of T. brucei phosphoglycerate kinase. P07378. PGK/GAPDH coupled, Kinase-Glo luminescence, 60 min. Potency, µM (doses to about 57.5 µM), for the others: top-dose activity change, negative = inhibition, usual class: inhibitors. 380,000 tested, 0.043% active; note: potency is the fitted concentration of half-maximal effect; nearly all actives have a fitted effect of over 60% in size
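Luminescent ATP detection (Kinase-Glo Plus) follows a 60-minute room-temperature incubation, with wells lacking PGK as controls. Buffer: 100 mM TEA (pH 7.6), 5 mM MgCl2, 0.01% Tween-20. Coupling enzyme GAPDH (100 nM final) supplies unstable 1,3-BPG in-well.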
PI5P4K alpha inh = blocks human PI5P4K alpha kinase activity; PI5P4Kalpha enzyme, ADP-Glo luminescence, 60 min; hits give low values; max response, %; AID 652105; P48426; 330,000 tested, 1.2% active; active = max response of -50% or lower; inconclusive = between -30% and -50%; inactive = -30% or higher; note: value at the top dose of about 77 µM
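Luminescence from ADP-Glo served as readout of PI5P4Kalpha activity in a qHTS format. Reaction: enzyme, substrate, compound, ATP at 5 microM final, 60 min at RT.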
FEN1 inh = human FEN1 inhibition; Recombinant FEN1 flap cleavage, fluorescence, 15 min; Potency, µM (series often up to 114 µM), inactives show top-dose activity change, negative = inhibition, usual class: inhibitors; 390,000 tested, 0.35% active; note: potency is the fitted concentration of half-maximal effect; nearly all actives have a fitted effect of over 65% in size
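Read-out was taken twice, immediately and after 15 min, following addition of 50 nM substrate to 10 nM FEN1 that had sat with test compound for 15 min at room temperature. Curves came from a four-parameter Hill model.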
Tb PFK inh = T. brucei PFK enzyme inhibition | O15648 | T. brucei PFK, ADP-Glo luminescence | Potency, µM (doses to about 57.5 µM), inactives show at the top dose activity, negative = inhibition, usual class: inhibitors | 330,000 tested, 0.17% active | AID 485367;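 note: potency is the fitted concentration of half-maximal effect; 0% = uninhibited 1x PFK enzyme wells and -100% = no-enzyme wells; nearly all actives have a fitted effect of over 60% in size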
Target sequence (O15648 whole entry, looked up): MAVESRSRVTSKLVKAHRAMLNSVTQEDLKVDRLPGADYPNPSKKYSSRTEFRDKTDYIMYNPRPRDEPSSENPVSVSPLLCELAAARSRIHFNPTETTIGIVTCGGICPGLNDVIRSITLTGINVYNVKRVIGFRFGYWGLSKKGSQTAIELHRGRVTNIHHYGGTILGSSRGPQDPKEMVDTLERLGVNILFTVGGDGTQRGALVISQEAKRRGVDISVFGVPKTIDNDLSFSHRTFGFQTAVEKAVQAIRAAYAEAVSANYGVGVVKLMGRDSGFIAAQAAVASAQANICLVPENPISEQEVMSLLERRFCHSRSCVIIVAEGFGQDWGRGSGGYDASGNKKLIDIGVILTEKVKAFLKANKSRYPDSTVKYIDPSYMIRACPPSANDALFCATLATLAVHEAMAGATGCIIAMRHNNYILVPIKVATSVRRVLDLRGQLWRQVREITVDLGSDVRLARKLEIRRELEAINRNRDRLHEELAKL
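Compounds were pin-transferred as a titration series up to 57 uM into substrate buffer (0.5 mM F6P, 0.1 mM ATP, pH 8.0), then 1.25 nM PFK was added and reactions ran 45 min before ADP-Glo detection.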
Numbers without * were called inactive; i = inactive; ? = inconclusive; . = no result given; [ ] = another dose, or the depositor's remark. Unless noted, calls come from the whole dose curve; as a rule, active = well fitted curve in the direction sought with a large enough effect; inconclusive = small, poorly fitted or top-dose-only effect, or another doubt; inactive = no such curve, though single readings can be large; an effect the other way counts as inactive or inconclusive. Unless noted, % is set by controls: 0 for no effect and ±100 for the full control effect.

SMILES	WRN inhibitor	TDP1 block	PGK inhibitor	PI5P4K alpha inh	FEN1 inh	Tb PFK inh
CN(C)CC1CCC/C(=C\c2ccc(OC(=O)/C=C/c3ccccc3)cc2)C1=O (centres undefined)	-32.8%	.	-0.6%	-9.7	11.8%	.
O=C1CSC(=S)N1N1C(=O)c2cccc([N+](=O)[O-])c2C1=O	.	2.82µM*	.	.	.	?
Cc1ccc2[nH]cc(C(O)c3c[nH]c4ccc(C)cc34)c2c1	.	.	.	.	-14.3%	.
C=CCOc1ccc(/C=C\c2nc(O)c([N+](=O)[O-])c(=O)[nH]2)cc1OC	-17.4%	-13.8%	-11.6%	?	?	3.3%
CCOc1cccc(C2C=C(c3ccc4c(c3)OCO4)NC(c3cccc(Br)c3)N2)c1O (centres undefined)	.	2.0%	.	.	-17.0%	.
COc1ccc(CCC(=O)Nc2c(-c3ccc(N(C)C)cc3)[nH][nH]c2=O)cc1	-28.4%	.	.	-60.0*	.	.
O=Cc1ccc(-c2cccc(C(=O)O)c2)o1	-4.7%[11.6 µM]	44.7µM*	-12.1%	-20.1	5.5%	-3.7%
CCOC(=O)C1=C(C)N=c2s/c(=C\c3ccc(OCC(=O)O)cc3)c(=O)n2C1c1ccccc1OC (centres undefined)	-3.0%	.	-5.7%	-9.7	79.4µM*	-4.8%
O=C1C=CC(=O)N1Cc1ccccc1	-13.6%	.	3.2%	-86.2*	?	-12.4%
Cn1c(=O)n(Cc2ccccc2Cl)c2ccccc21	-0.3%	2.5%	4.1%	-19.3	-8.3%	0.1%
CC1=C(C(=O)OCc2ccccc2)C(c2ccc3ccccc3c2)NC(=O)N1CCCCCC(=O)O (centres undefined)	-10.4%	5.5%	7.4%	?	15.2%	-4.3%
COc1ccc(-c2cc3nc4n(c(=O)c3s2)CCC4)cc1	1.2%	0.0%	-6.7%	.	-0.6%	-17.9%
O=C(Nc1ccc(S(=O)(=O)Nc2nccs2)cc1)c1nn(-c2ccccc2)ccc1=O	79.4µM*	-7.5%	?	?	-0.2%	?
CNC(=O)c1nnsc1S(=O)(=O)c1ccc(Cl)cc1	7.94µM*	5.1%	0.8%	-2.2	-9.7%	?
COc1ccc(S(=O)(=O)N2CCN(c3ccc(F)cc3)CC2)cc1C(=O)N1CCOCC1	8.9%	.	i	-7.3	-1.1%	4.1%
O=C1C=CC(=Nc2ccc3c(c2)C(=O)c2ccccc2-3)O1	-20.6%	.	-3.9%	-57.8*	-7.2%	.
O=C1CCCC2=C1C1(CCCC1)N=C(Nc1nc3cc4ccccc4cc3o1)N2	.	2.2%	.	.	.	.
CN1CC2(Cc3cc([N+](=O)[O-])ccc31)C(=O)OC(C)(C)OC2=O	.	.	.	.	-5.2%	.
Oc1ccc(Cl)cc1N=Nc1ccccc1	-1.4%	9.2%	-10.2%	16.3	4.6%	1.5%
Cn1c(Sc2ccc(C(=O)O)cc2[N+](=O)[O-])nnc1-c1ccccc1	?	-8.1%	i	-76.8*	0.6%	-1.9%
O=S(=O)(Nc1nc(-c2sccc2Cl)cs1)c1cc(Cl)ccc1Cl	?	7.9%	-19.0%	-50.4*	-32.8%	0.2%
CCCCc1nc2c(c3c1C[C@H](C)OC3)CN(S(=O)(=O)c1c(C)noc1C)CC2	.	8.2%[21 µM]	.	.	.	.
COc1ccc(-n2c(COc3cccc4ccccc34)nnc2SC(C)C(=O)O)cc1 (centres undefined)	4.2%	2.8%	-5.1%	-96.9*	5.7%	0.1%
COc1cc(/C=C2\C(=N)N3N=C(S(C)(=O)=O)SC3=NC2=O)ccc1OC(=O)c1cccs1	-15.9%	-19.0%	2.5%	-23.5	-18.5%	10.8%
Cc1ccc(NS(=O)(=O)c2cc3c(cc2-c2cn[nH]c2)NC(=O)CO3)cc1C	.	-1.0%	.	.	.	.
COC(=O)C1=C(C)N(CCCCCC(=O)O)C(=O)NC1c1ccccc1 (centres undefined)	2.4%	10.9%	6.8%	3.7	10.3%	.
Cc1ccc(C(=O)Nc2ccc(S(=O)(=O)O)c3cc(S(=O)(=O)O)cc(S(=O)(=O)O)c23)cc1NC(=O)c1cccc(NC(=O)Nc2cccc(C(=O)Nc3cc(C(=O)Nc4ccc(S(=O)(=O)O)c5cc(S(=O)(=O)O)cc(S(=O)(=O)O)c45)ccc3C)c2)c1	.	4.47µM*	.	.	1.26µM*	.
CC(C)(C)OC(=O)NCC(=O)Oc1cc2oc(=O)cc(-c3ccccc3)c2cc1Cl	-0.5%	2.7%	-1.8%	-72.4*	11.0%	2.9%
Cc1ccc2nc(CSc3nnc(-c4ccco4)o3)cc(=O)n2c1	-34.4%	17.8µM*	-2.7%	.	9.2%	?
CCOC(=O)C1=C(C)N(CCCC(=O)O)C(=O)NC1C(CC)CC (centres undefined)	5.8%	.	6.8%	-57.6*	-17.8%	.

Source: PubChem BioAssay
